The text below walks through data of the OligoGym collection.
Also: reference of the scale not given here.

One assay addresses LIMK2. Briefly: pooled miR-30 sensor sort-seq; sequence = guide strand. The settings on record: shRNA.
With ATCTGCTGTGAATAGCTGCTGG, the sensor-assay potency score (higher = more potent) is -0.683.
In turn, TCGTTGACAGTCCTGTACCATA returned a sensor-assay potency score (higher = more potent) of -1.6.
In turn, TTGTCCAACTTGATGAGGCAGT showed a sensor-assay potency score (higher = more potent) of -0.14.
Still for that read-out and setting: for TTCTGAGATCTCCTCTTCCTGG the value was -0.852; for TTCACTTGCACAGTGGTGGCGT, 0.835.
With TCGAGTAACAGATTCCTCCTGG, the sensor-assay potency score (higher = more potent) was determined as 1.05.

A further assay concerns the target LIN54. Described as above. The settings on record: shRNA.
Sequence TTGTCTGTCCTGTAACTGCTTT showed a sensor-assay potency score (higher = more potent) of -0.449.
Same read-out and setting: for TTATGTAACATTCTGTCTGCAG the value was 0.565; for TACAATTTCAAACACAGTGATT, -0.963.
Same read-out and setting: for TTTTAAGACATCCTGATCGTTT the value was -0.141; for TTTCTTTAAAAGATAGTCCTTT, 0.288.
In the case of TACAACTATAGAGTCCTTGTAG, the sensor-assay potency score (higher = more potent) is 0.323.
In the case of TTAGTAAGTACTACACAGGAAG, the sensor-assay potency score (higher = more potent) was -0.992.
Sequence TAGTCTTTTAAAATCATTGAAT displayed a sensor-assay potency score (higher = more potent) of -0.779.
TAAACATACTAGATTGAGGTGC had a sensor-assay potency score (higher = more potent) of -0.0512.
The same measure, in the same setting: for TTTACAAGCAAAACATTCGTAA the value was -0.274.

The target of another assay is LIN7C. The description is as above. The following applies: shRNA.
As for TAATATTGAATCCAAGGCCCTC, the sensor-assay potency score (higher = more potent) is -0.834.
Take TTTTCTTACAATCATTGGCATT: the sensor-assay potency score (higher = more potent) was -1.46.
Still for that read-out and setting: for TTTTGGTAGCTCAACAACTCGA the value was -0.544.
TTTCTTCTAAGACTTTGGGTGT yielded a sensor-assay potency score (higher = more potent) of -0.276.
Regarding TCTACAAATATCTCTCTCCAGC, the sensor-assay potency score (higher = more potent) is -1.02.
TAGCGTTCGCTCTCACTTCAGG had a sensor-assay potency score (higher = more potent) of -0.712.
The same measure, in the same setting: for TTCACTTTGAAGGACTCTTTGC the value was -0.329.
TTGCTCTACAAATATCTCTCTC: the sensor-assay potency score (higher = more potent) was -0.491.
Same read-out and setting: for TCTATCAGCAATTCCACCTGGA the value was 1.09.
On the same count and under the same terms, for TAACCTTTCCTTGTGCGGCTTT the value was 0.0216.

A further assay addresses LINGO4. The description is as above. The following applies: shRNA.
TCTAGGACCCTTACTCTCCCAG had a sensor-assay potency score (higher = more potent) of -0.898.
On the same count and under the same terms, for TGTGATGTTTGACCCGACCTTT the value was -0.94; for TTGAGAGCTGGTTGTAGCTGAG, -0.0336.
ATATCCAGTTCTCTAAGCCTTA had a sensor-assay potency score (higher = more potent) of -0.907.
TAGCTCCTGGAGCCGCACCAGG came in with a sensor-assay potency score (higher = more potent) of -1.44.
On the same count and under the same terms, for TTGCCAGACAGCCTCAAGGTGA the value was -1.39; for ATCTAGGAAGAGAACAATCTGG, -0.599.
Consider TAGCTGAGGTCCAATTCCTGGA, for which the sensor-assay potency score (higher = more potent) is -0.789.
Same read-out and setting: for TTCCACCTGGATGACTTCCAGC the value was -1.16.
TTATCTGCCACATCCAGGAGGT yielded a sensor-assay potency score (higher = more potent) of -0.12.
Same read-out and setting: for TTTGACCCGACCTTTGCCCTTG the value was -0.241.
In the case of TGAGGTGGTACAGTGCTTGGAA, the sensor-assay potency score (higher = more potent) was 0.431.
